HCMV inh: blocks human cytomegalovirus replication; activity change, negative = inhibition, % at 57.5 µM; actives 4.5% (n = 410,000); HFF cells, HCMV-luciferase reporter, 72 h; hits give low values; AID 1259415; in the data active = activity change below about -60%; inconclusive = no clear call, values can overlap the other calls; inactive = above about -39%
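Two compound doses tested in HFFs infected with HCMV-luciferase, MOI 1 PFU/cell, 72 h at 37C. Lysate luminescence read with OneGlo; data normalized against buffer-only and 10uM Salinomycin inhibitor controls.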
FBPA Giardia inh: blocks Giardia fructose-bisphosphate aldolase activity; A8B2U2; purified Giardia FBPA; Potency, µM (series often up to 59.6 µM), hits mostly inhibitors; actives 0.71% (n = 290,000); AID 2451; note: nearly all actives have a fitted effect of over 55% in size
Target sequence (A8B2U2 whole entry, looked up): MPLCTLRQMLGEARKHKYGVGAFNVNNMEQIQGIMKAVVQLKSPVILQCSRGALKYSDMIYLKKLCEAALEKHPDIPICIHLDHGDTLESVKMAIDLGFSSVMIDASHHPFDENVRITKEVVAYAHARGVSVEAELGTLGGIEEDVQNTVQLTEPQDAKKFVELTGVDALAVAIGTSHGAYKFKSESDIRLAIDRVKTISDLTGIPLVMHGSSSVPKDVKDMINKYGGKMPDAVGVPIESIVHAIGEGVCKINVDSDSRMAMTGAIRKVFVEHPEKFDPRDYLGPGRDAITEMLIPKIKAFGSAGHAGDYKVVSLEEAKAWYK
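40 nM FBPA preincubated 10 min at RT with compound (up to 57.5 uM final), then substrate plus GAPDH/TPI/NAD/arsenate coupling and diaphorase/resazurin added. Fluorescence read after 20 min at RT, 525/598 nm.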
Pf growth 96h: P. falciparum growth inhibition at 96 hour, primary screen for plastid delayed-death inhibitors. AID 504834. Potency, µM (highest dose often 28.7 µM), most hits filed as inhibitors. P. falciparum luciferase reporter growth, 96 h. actives 6.9% (n = 320,000)
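Two parasite generations (96 h, 37 C, 5% CO2) of compound exposure in infected erythrocytes (0.05% parasitemia, 2% hematocrit). Luciferase-reporter P. falciparum; decreased luminescence indicates inhibited growth, aimed at apicoplast-acting delayed death.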
Pf growth 48h: inhibits P. falciparum growth in the first generation, 48 h; P. falciparum luciferase growth in erythrocytes, 48 h; Potency, µM (series often up to 28.7 µM), hits mostly inhibitors; actives 5.9% (n = 310,000); AID 504832
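Parasite viability was followed by luminescence of a genomically integrated firefly luciferase. Cultures held 0.1% parasitemia at 2% hematocrit (final), incubated under 5% CO2 at 37 C.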
Sm TGR block: blocks Schistosoma mansoni thioredoxin glutathione reductase; AID 485364; Q962Y6; Potency, µM (doses to about 114 µM), hits mostly inhibitors; actives 3% (n = 360,000); purified TGR, DTNB reduction, TNB absorbance 405 nm; note: nearly all actives have a fitted effect of over 60% in size
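Kinetic colorimetric format: TGR-catalysed, NADPH-driven DTNB reduction monitored via TNB absorbance. Enzyme dispensed at 20 nM; compound exposure 15 min at room temperature before reaction start.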
Each line names hits and unclear results; the compound was inactive in the other large screens. Most compounds without a hit are left out; they make up all but 14% or so of the library. Unless noted, calls come from the whole dose curve; as a rule, active = well fitted curve in the direction sought with a large enough effect; inconclusive = small, poorly fitted or top-dose-only effect, or another doubt; inactive = no such curve, though single readings can be large; an effect the other way counts as inactive or inconclusive.

COc1cccc2sc(Nc3nc4ccc(NC(C)=O)cc4s3)nc12	HCMV inh -83, Pf growth 96h inconclusive, Pf growth 48h inconclusive
O=C(c1ccccc1)C1C(c2ccccc2)C1[N+](=O)[O-] (stereo unspecified)	none
O=C(O)c1ccc(-c2ccc(/C=c3/sc4nc5ccccc5n4c3=O)o2)cc1Cl	Sm TGR block 28µM
CCN(CC)CCCN(Cc1cc2ccc(C)c(C)c2[nH]c1=O)C(=O)NC1CCCCC1	Pf growth 96h 9.3µM, Pf growth 48h inconclusive
Cc1ccc(-c2nc3sccn3c2Nc2ccccc2C)cc1	none (no result: FBPA Giardia inh, Pf growth 96h, Pf growth 48h)
NC(=O)C1CCN(CC(O)CSc2ccccc2)CC1 (stereo unspecified)	none
O=C(COC(=O)C1CC2C=CC1C2)NCc1ccc(F)cc1 (stereo unspecified)	none
COc1ccc(Oc2coc3cc(O)ccc3c2=O)cc1	Pf growth 96h inconclusive
Cc1ccc2cc(CN(CC3CCCO3)C(=O)NC3CCCCC3)c(=O)[nH]c2c1C (stereo unspecified)	HCMV inh inconclusive
O=S(=O)(N/N=C\c1ccc(-c2ccccc2Cl)o1)c1ccccc1	Sm TGR block inconclusive
Cc1[nH]c(SCC(=O)Nc2cc(S(C)(=O)=O)ccc2Cl)nc1Cc1ccccc1	Pf growth 96h inconclusive, Pf growth 48h inconclusive, Sm TGR block 3.55µM (no result: FBPA Giardia inh)
COc1ccccc1N(CC(=O)Nc1cc(C)on1)S(=O)(=O)c1ccc(Cl)cc1	HCMV inh -69, Pf growth 48h inconclusive (no result: Pf growth 96h)
COc1ccc(-c2coc3c(C(=O)NCc4cccs4)cccc23)c(C)c1	none (no result: FBPA Giardia inh, Pf growth 96h, Pf growth 48h, Sm TGR block)
COC(=O)CN1C(c2ccc(Cl)cc2)=Nc2ccc(Cl)cc2C1c1ccccc1 (stereo unspecified)	Pf growth 96h 3.29µM, Pf growth 48h 2.62µM
CCOc1ccc(-n2c(C)c3c(C)nnc(C)c3c2C)cc1	HCMV inh -62 (no result: FBPA Giardia inh, Pf growth 96h, Pf growth 48h, Sm TGR block)
Cc1ccc(NC(=O)CN2C(=O)N/C(=C\c3ccco3)C2=O)cc1	none (no result: FBPA Giardia inh, Pf growth 96h, Pf growth 48h, Sm TGR block)
CC1Cc2ccccc2N1CC(=O)c1c(N)n(Cc2ccccc2)c(=O)n(C)c1=O (stereo unspecified)	Pf growth 96h 9.3µM, Pf growth 48h 8.3µM
COc1ccnc(N=CNOCc2cccc(C(F)(F)F)c2)c1C#N	Pf growth 96h 15µM
COCCCN1C(=O)/C(=C\c2ccc3c(c2)OCO3)C(C(=O)OC)=C1C	HCMV inh inconclusive
Cc1ccc2[nH]c3c(=O)n(CC(=O)N4CCN(c5cccc(C(F)(F)F)c5)CC4)ncc3c2c1	none (no result: FBPA Giardia inh, Pf growth 96h, Pf growth 48h)
O=S(=O)(c1ccc(Br)c2nsnc12)N1CCOCC1	Pf growth 96h 9.28µM
Cc1ccc(C)c(CN2C(=O)N(c3cc(Cl)ccc3C)S(=O)(=O)c3ccccc32)c1	HCMV inh inconclusive (no result: FBPA Giardia inh, Pf growth 96h, Pf growth 48h)
O=S(=O)(Nc1cccc2ccccc12)c1ccccc1	FBPA Giardia inh inconclusive
COc1cc(OC)cc(C(=O)NCc2ccc3c(c2)cc(C)n3C)c1	Pf growth 96h 9.28µM
Cc1ccc(-n2c(=O)c3c4c(sc3n(Cc3ccccc3C)c2=O)CCC4)cc1C	none (no result: FBPA Giardia inh, Pf growth 96h, Pf growth 48h)
COc1ccc(OC)c(Nc2nc(-c3ccccc3O)nc3ccccc23)c1	Pf growth 96h inconclusive (no result: Sm TGR block)
Cc1cccc(Cn2nnc3c2C(=O)c2ccccc2C3=O)c1	HCMV inh -100, FBPA Giardia inh inconclusive, Pf growth 96h 2.9µM, Pf growth 48h inconclusive
CCOC(=O)c1c(S(=O)(=O)NCC(=O)Nc2ccc(C)c(N(C)C)c2)c(C)n(C)c1C	none (no result: FBPA Giardia inh, Pf growth 96h, Pf growth 48h)
COC(=O)N1C(=O)[C@@](Cc2ccccc2)(c2ccccc2)N1C(=O)OC	Pf growth 96h inconclusive, Sm TGR block 3.5µM
CCn1c(-c2cc(-c3ccc(OC(C)C)cc3)nc3ccccc23)n[nH]c1=S	FBPA Giardia inh inconclusive, Pf growth 96h 1.5µM (no result: Pf growth 48h)
O=C(O)/C=C\c1cn(-c2ccccc2)nc1-c1cc2ccccc2o1	Pf growth 48h inconclusive
COC(=O)c1cc2c([nH]c3ccccc32)c(C)n1	none (no result: HCMV inh)
Cc1ccc(Nc2c(-c3ccc(Br)o3)nc3ccccn23)cc1	Sm TGR block inconclusive (no result: FBPA Giardia inh, Pf growth 96h, Pf growth 48h)
O=C(NCc1ccc(Cl)cc1)c1ccc2c(=O)n(CC3CCCO3)c(=S)[nH]c2c1 (stereo unspecified)	HCMV inh inconclusive, Pf growth 96h 11.7µM
CCCOc1cccc(C(=O)NCCNC(=O)c2ccc(C)nc2)c1	none
O=C(Nc1cc(C(F)(F)F)ccc1Cl)C(NCc1ccccc1)c1ccccc1 (stereo unspecified)	Pf growth 96h 9.3µM, Pf growth 48h 10µM

High-throughput results as filed in PubChem.
